# Bioassay records as filed in PubChem BioAssay.
# Only some compounds are listed: those with a hit (about 2.3% of all), similar ones and a draw of the others.
# TPT1 inh – C. albicans TPT1 enzyme inhibition; recombinant caTPT1, FP RNA substrate dephosphorylation; inhibition, % at 5 µM; 0.81% of 300,000 active; AID 1962;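 active = inhibition above the mean of all tested compounds plus 3 SD, set per screening campaign, cut at about 24% in these data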;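 note: plate controls were DMSO alone for no effect and ferristatin control at 100 nM for full effect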
# Rpn11 inh – Rpn11 (human) deubiquitinase inhibition; O00487; human 26S proteasome, Ub4-pepOG fluorescence polarization; 20S core pre-blocked with epoxomicin; inhibition, % at 20 µM; 0.59% of 360,000 active;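 active = inhibition at 20 µM, scaled to each plate's controls, above about 33%, limit read from the data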
# IDE cell inh – inhibitors of human insulin-degrading enzyme in cells; P14735; HEK cells, FAbetaB cleavage, fluorescence polarization; inhibition, % at 5.59 µM; 0.41% of 320,000 active; AID 434962;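 active = percent inhibition above the average of all tested compounds plus 3 SD, set per screening campaign, cut at about 16% in these data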;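 note: IDE supplied by intact live HEK cells; FP after avidin binding of uncleaved biotin substrate so inhibition keeps polarization high; 0% = DMSO wells and 100% = 60 µM reference IDE inhibitor Ii1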
# Target sequence (P14735 whole entry, looked up): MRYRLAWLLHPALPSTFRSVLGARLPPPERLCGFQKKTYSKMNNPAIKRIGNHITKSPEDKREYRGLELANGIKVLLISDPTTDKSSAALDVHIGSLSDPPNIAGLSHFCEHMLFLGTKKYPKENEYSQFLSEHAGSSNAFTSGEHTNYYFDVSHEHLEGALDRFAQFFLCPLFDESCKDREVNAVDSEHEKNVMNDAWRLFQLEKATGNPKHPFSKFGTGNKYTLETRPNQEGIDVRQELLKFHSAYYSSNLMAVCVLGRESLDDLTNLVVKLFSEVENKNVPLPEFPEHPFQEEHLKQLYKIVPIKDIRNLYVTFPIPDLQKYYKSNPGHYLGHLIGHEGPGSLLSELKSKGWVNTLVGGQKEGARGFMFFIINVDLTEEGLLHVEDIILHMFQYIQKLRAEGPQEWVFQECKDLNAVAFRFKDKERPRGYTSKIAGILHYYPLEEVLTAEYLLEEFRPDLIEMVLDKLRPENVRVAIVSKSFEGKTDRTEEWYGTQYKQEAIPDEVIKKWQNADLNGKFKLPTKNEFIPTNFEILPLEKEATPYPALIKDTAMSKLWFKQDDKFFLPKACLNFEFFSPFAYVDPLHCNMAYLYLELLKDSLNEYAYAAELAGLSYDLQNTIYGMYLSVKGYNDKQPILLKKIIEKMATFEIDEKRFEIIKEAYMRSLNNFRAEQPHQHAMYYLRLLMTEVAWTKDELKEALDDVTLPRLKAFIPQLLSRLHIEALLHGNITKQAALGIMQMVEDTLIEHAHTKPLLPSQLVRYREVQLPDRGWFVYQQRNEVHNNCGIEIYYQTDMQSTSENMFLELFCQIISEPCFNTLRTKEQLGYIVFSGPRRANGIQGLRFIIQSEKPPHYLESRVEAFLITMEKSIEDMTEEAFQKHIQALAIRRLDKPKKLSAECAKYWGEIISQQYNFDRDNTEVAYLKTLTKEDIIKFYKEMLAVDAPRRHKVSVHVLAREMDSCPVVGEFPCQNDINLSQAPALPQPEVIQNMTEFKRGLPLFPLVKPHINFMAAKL
# Calb FLC – affects C. albicans growth with fluconazole | C. albicans CaCi-2 (fluconazole-resistant clinical isolate) + fluconazole, Alamar Blue growth, 48 h | 0.57% of 300,000 active | growth inhibition, % (test concentration not listed) | AID 1979;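 active = growth inhibition above about 58% in most replicates, limit read from the data, passing the limit was not always enough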;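 note: all wells also contain fluconazole at 8 µg/ml as a sub-toxic cotreatment; 0% = median of DMSO wells and 100% = median of geldanamycin control wells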
# Rin1 Abl inh – inhibitors of human Rin1-Abl protein interaction | inhibition, % at 7.35 µM | 0.4% of 360,000 active | TR-FRET Rin1/Abl binding, biochemical | P00519+Q13671; in the data active = inhibition above about 5%, passing the limit was not always enough
# IDE act – IDE (human) activation, cell-based; activation, % at 5.96 µM; 0.073% of 340,000 active; HEK cells, FAbeta-B cleavage, fluorescence polarization; 0% vehicle, 100% cell-free pure enzyme wells;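 active = activation above the mean of all tested compounds plus 3 SD, set per screening campaign, cut at about 17% in these data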
# * hit, by the source's call; x = no result shown.
SMILES,TPT1 inh,Rpn11 inh,IDE cell inh,Calb FLC,Rin1 Abl inh,IDE act
Cc1nnc(NC(=O)c2ccc(S(=O)(=O)N3CCCCCC3)cc2)o1,1.5,-4.4,1.7,63.1,-3.6,2.4
Oc1nc(Nc2ccc(F)cc2)sc1/C=C1\C=Nc2ccccc21,4.7,17.0,3.8,-0.4,-1.8,1.6
COCc1nnc(NC(=O)c2ccc(S(=O)(=O)N3CCCCCC3)cc2)o1,-2.5,-6.2,-0.8,79.5*,-1.4,-0.6
O=C(Cc1ccc([N+](=O)[O-])cc1)NNC(=O)c1ccc2c(c1)OCO2,x,-5.2,x,113.2*,0.2,2.5
CCOC(=O)N1CCN(C(=O)COC(=O)c2ccc(S(=O)(=O)N(CC)CC)cc2)CC1,5.0,1.7,0.6,x,2.1,1.6
Cc1cccc(C)c1NC(=O)CNC(=O)c1ccc(COc2ccccc2)cc1,x,0.4,3.2,x,1.8,2.4
CCCCCN1C(=O)/C(=C/c2c(N3CCc4ccccc4C3)nc3ccccn3c2=O)SC1=S,81.7*,x,3.0,-0.5,1.7,2.5
Cc1ccc(NC2=CC(=O)CC(C)(C)C2)cc1F,-2.2,4.4,12.0,18.0,-2.1,-13.3
COC(=O)c1ccc(OCC(=O)NC2CCCCCC2)cc1,1.3,-0.9,6.1,-17.2,1.0,4.7
O=C(Oc1c(CN2CCOCC2)cc(Cl)c2cccnc12)c1ccccc1,0.5,-4.2,-2.0,117.6*,-1.1,10.5
CCOc1ccc(CCNC(=O)c2cccc(NC3=NC4CS(=O)(=O)CC4S3)c2)cc1 (configuration not stated),-0.7,-7.7,1.2,1.3,2.9,-1.7
COc1ccc(-n2c(C)cc(/C=C3\C(=O)NN(c4ccccc4)C3=O)c2C)cc1,-1.5,-2.3,-0.2,-2.1,-4.3,3.4
COc1ccc(Sc2ccccc2CN(C)C)cc1OC,-0.9,-3.8,1.2,3.1,4.8,5.6
Cc1sc2nc(CN3CCOCC3)nc(NS(=O)(=O)c3ccccc3)c2c1C,5.6,3.6,-1.9,-5.9,-0.7,-1.6
CCOc1cc(S(=O)(=O)NCc2ccccc2)c(OCC)cc1-n1cnnn1,2.2,3.7,-2.1,100.0*,-0.3,3.2
CCOc1ccc2noc3c2c1C(=O)c1ccccc1-3,-92.0,-212.0,-10.5,20.0,-13.6,44.1*
CCCCc1nnc(NC(=O)C(C)Sc2nc(N)cc(=O)[nH]2)s1 (configuration not stated),-3.5,4.9,-6.2,75.6*,-0.8,-3.6
O=C(Nc1ccc(F)c(Cl)c1)NC1CC1,-2.3,-7.9,0.5,83.0*,1.8,-0.2
N#C/C(=C\c1ccc(O)cc1)C(=O)NCc1ccccc1,-2.2,-0.3,-1.1,-4.8,-0.7,-0.5
O=C(c1ccc2c(c1)OCO2)N1CCC2(CC1)Oc1ccc(F)cc1C(=O)C21CC(c2cccnc2)=NO1 (configuration not stated),1.3,5.5,3.9,76.8*,-0.4,-5.7
Clc1ccc2c(c1)C(c1cccs1)=NNC(c1cccnc1)=N2,-0.8,9.9,-2.1,89.8*,-3.0,5.3
CC(C)CCOc1cccc(OCC(=O)Nc2ccncc2)c1,-3.1,-5.1,1.4,107.6*,1.8,-1.7
CC1O[C@@H](OC2C(O)C(O)C(CO)O[C@H]2OC2C[C@]3(C)C(CC(O)C4[C@@H]([C@]5(C)CC[C@@H](C(C)(C)O)O5)CC[C@]43C)[C@@]3(C)CCC(O)C(C)(C)C23)C(O)C(O)C1O (some centres not stated),x,0.9,4.8,x,3.0,21.4*
CC(C)(CNC(=O)c1cccc(S(=O)(=O)Nc2ccc(Br)cc2)c1)N1CCOCC1,-1.4,-1.8,-2.1,1.3,6.3,0.2
O=C(c1ccoc1)N1CCC2(CC1)Oc1ccc(F)cc1C(=O)C21CC(c2ccccc2)=NO1 (configuration not stated),-2.4,-12.9,0.8,92.0*,3.0,0.4
SMILES,TPT1 inh,Rpn11 inh,IDE cell inh,Calb FLC,Rin1 Abl inh,IDE act
O=C(c1ccc2c(c1)OCO2)N1CCC2(CC1)Oc1ccc(F)cc1C(=O)C21CC(c2ccccc2)=NO1 (configuration not stated),2.0,-7.6,4.9,77.2*,1.5,6.9
O=C(c1ccc2c(c1)OCO2)N1CCC2(CC1)Oc1ccc(Cl)cc1C(=O)C21CC(c2cccnc2)=NO1 (configuration not stated),-0.2,-0.3,-4.0,83.8*,1.5,6.2
CS(=O)(=O)N1c2ccccc2[C@]2([C@@]34C[C@H]5C(=O)N[C@@H](Cc6ccccc6)C(=O)N5[C@@H]3N(S(C)(=O)=O)c3ccccc34)C[C@H]3C(=O)N[C@@H](Cc4ccccc4)C(=O)N3[C@H]12,-2.6,x,1.6,14.1,x,x
O=C1N(c2ccccc2)CCN1c1ccccc1,-3.8,-3.5,3.9,4.6,-1.1,5.3
CSc1ccc(C(=O)NCC(c2ccco2)N(C)C)cc1[N+](=O)[O-] (configuration not stated),-0.1,2.2,3.6,3.4,-1.9,3.8
CCCCC(=O)c1ccc(O)cc1,0.8,4.4,-5.9,-21.5,4.2,4.3
Cc1cc(NC(=O)CN(C)S(=O)(=O)c2cnc[nH]2)ccc1Br,1.3,-5.0,2.9,6.2,2.8,6.9
CC(=O)C1=C(C)NC(SCC(=O)c2cc(Cl)ccc2Cl)=C(C#N)C1c1ccco1 (configuration not stated),16.3,47.4*,-0.1,-6.6,-0.9,-0.5
COc1ccc2cc(S(=O)(=O)N3CCOCC3)ccc2c1,-1.3,-2.2,-4.2,-6.9,1.4,-4.4
Oc1c(CN2CCc3ccccc3C2)cc(Cl)c2cccnc12,-1.9,38.8*,-1.1,83.3*,1.8,4.2
O=c1[nH]c(=O)n(C2OC(CO)C(O)C2O)c2c1CCCC2 (configuration not stated),x,0.1,x,x,2.8,x
O=c1oc2ccccc2c(O)c1Cc1cc(Cl)c2cccnc2c1O,-4.0,23.9,-0.5,84.3*,-1.5,7.6
COC(=O)Cc1cc(=O)oc2cc(OC)ccc12,0.2,0.8,4.5,13.7,5.4,7.5
COc1cccc(N=Nc2ccc(O)c3ncccc23)c1,-5.9,37.6,5.3,101.2*,6.2,-4.3
O=C(NCc1ccccc1)C(c1ccccc1)N(C(=O)c1csnn1)c1ccccc1 (configuration not stated),-3.0,4.7,-11.3,-6.2,1.9,-0.2
Cc1ccc(S(=O)(=O)c2c(C)nn(C(C)(C)C)c2OC(=O)c2ccc(Br)o2)cc1,-0.1,2.2,-2.3,86.5*,3.0,1.6
CC(=O)c1cnc(Nc2cccc(Cl)c2Cl)s1,0.2,2.7,-0.5,79.5*,-6.2,7.1
c1ccc(NC2=NCCN2CCC2CCCC2)cc1,1.7,4.2,-4.7,-3.4,2.4,3.6
COc1ccc(-c2nnc(NC(=O)c3ccc(F)cc3)o2)cc1,0.4,-9.0,-1.2,92.1*,1.8,11.8
O=C(Oc1c(CN2CCOCC2)cc(Cl)c2cccnc12)c1ccccc1F,2.3,3.7,1.6,102.0*,1.4,12.9
O=C(Nc1ccccc1N1CCN(C(=O)c2ccccc2)CC1)c1ccc(Br)o1,0.5,-8.5,7.2,-0.5,-2.5,-10.4
O=C(CN1C(=O)NC2(CCCCC2)C1=O)N1CCN(S(=O)(=O)c2cccc(F)c2)CC1,-0.5,-5.8,-1.2,-4.1,2.4,7.6
CN1CCN(c2ccccc2NC(=O)c2ccc(-c3ccccc3[N+](=O)[O-])o2)CC1,0.1,-11.4,-3.5,10.4,0.4,7.2
COCc1ccc(C(=O)N2CCCC(N3CCN(c4cccc(Cl)c4)CC3)C2)s1 (configuration not stated),x,-1.3,x,x,-0.3,x
COc1ccccc1CN1CC(C(=O)NCCN2CCOC2=O)CCC1=O (configuration not stated),x,-7.9,x,1.4,-2.1,8.1
CCCCc1nnc(NC(=O)CCN2C(=O)C3CC=CCC3C2=O)s1 (configuration not stated),x,0.8,-5.7,x,0.5,2.2
Cc1ccc(S(=O)(=O)N2CCOCC2)cc1NC(=O)CN(C)CC(=O)Nc1cccc(F)c1,x,0.2,x,x,-4.3,x
